Screening data deposited in PubChem BioAssay by National Center for Advancing Translational Sciences (NCATS).
An excerpt weighted towards active compounds, which were near 19% of everything screened.
HT1080NT lethal = qHTS for induction of synthetic lethality in tumor cells producing 2HG: qHTS for the HT-1080-NT fibrosarcoma cell line; Potency, µM (series often up to 46.1 µM), usual class: cytotoxic; HT-1080-NT fibrosarcoma viability, CellTiter-Glo ATP luminescence, 48 h; 360,000 compounds, 1.6% hits;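 note: NT is the 2HG producing partner of a matched IDH1 knockdown line; nearly all actives have a fitted effect of over 55% in size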
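Luminescent CellTiter-Glo readout after 48 hours of compound exposure at 37 degrees C defined viability of HT-1080-NT cells. Activity was normalized to DMSO wells and cell-free media wells; concentration-response curves were fitted and assigned curve classes.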
ELG1 repair inh = qHTS screen for small molecules that inhibit ELG1-dependent DNA repair in human embryonic kidney (HEK293T) cells expressing luciferase-tagged ELG1; Potency, µM (series often up to 46.1 µM), usual class: inhibitors; AID 504467, 2011; 330,000 compounds, 2.3% hits; HEK293T ELG1-luciferase reporter, luminescence, 16 h; DNA damage induced by 5-fluorouridine; note: nearly all actives have a fitted effect of over 55% in size
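Luminescence from the luciferase reporter, measured 30 min after ONE-Glo reagent at room temperature, was the read-out. Beforehand, 2,000 cells per well were exposed for 16 hr at 37 °C to 5-fluorouridine together with compound or vehicle.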
HT1080 IDH1KD tx = qHTS for induction of synthetic lethality in tumor cells producing 2HG: qHTS for the HT-1080-IDH1KD cell line | HT-1080 IDH1 knockdown viability, ATP luminescence, 48 h | 360,000 compounds, 2% hits | Potency, µM (titrated, usually from 46.1 µM), usual class: cytotoxic
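IDH1KD HT-1080 cells, 750/well, RPMI + 5% FBS; compound pinned after 2 h settling; 48 h, 37 °C; CellTiter-Glo luminescence; % activity normalised to DMSO and no-cell wells; curves fitted, classed by r2 and efficacy.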
TDP1 cell noCPT = qHTS for Inhibitors of human tyrosyl-DNA phosphodiesterase 1 (TDP1): qHTS in cells in absence of CPT. DT40 Tdp1-/- hTDP1 cells, no CPT, ATP luminescence, 48 h. Potency, µM (doses to about 46.2 µM), actives largely listed as inhibitors. 420,000 compounds, 15% hits. AID 686978, 2013; note: nearly all actives have a fitted effect of over 55% in size
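Compound effects on proliferation are scored in DT40 Tdp1-/-;hTDP1 cells in the absence of CPT. ATP levels (CellTiter-Glo luminescence) are recorded after a ≥48 hr, 37 °C incubation.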
DT40 TDP1 CPT = qHTS for Inhibitors of human tyrosyl-DNA phosphodiesterase 1 (TDP1): qHTS in cells in presence of CPT | chicken DT40 Tdp1-/-;hTDP1 cells + 20 nM CPT, ATP luminescence, 48 h | Potency, µM (series often up to 46.2 µM), actives largely listed as inhibitors | 420,000 compounds, 12% hits; note: nearly all actives have a fitted effect of over 55% in size
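Chicken DT40 Tdp1-/- cells complemented with human TDP1, 400 cells/well, exposed to compounds plus 20 nM camptothecin for at least 48 h at 37 C; viability read as ATP content by CellTiter-Glo luminescence.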
IL1B secr inh = qHTS for Inhibitors of Inflammasome Signaling: IL-1-beta AlphaLISA Primary Screen; THP-1 LPS/ATP IL-1B secretion, AlphaLISA, 16 h; hits give low values; 360,000 compounds, 4.7% hits; activity change, % at 57.5 µM; AID 743279, 2014; in the data active = activity change below about -50%; inconclusive = mostly about -30% to -49%
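Secreted IL-1B measured by AlphaLISA bead assay after 16 h compound exposure of THP-1 cells; compounds (final up to 57.5 uM) added 1 h before LPS (250 ng/mL) and ATP (1.25 mM) stimulation; lower signal means less secretion.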
Each line names hits and unclear results; the compound was inactive in the other large screens. Unless noted, calls come from the whole dose curve; as a rule, active = well fitted curve in the direction sought with a large enough effect; inconclusive = small, poorly fitted or top-dose-only effect, or another doubt; inactive = no such curve, though single readings can be large; an effect the other way counts as inactive or inconclusive.

O=C(NCc1cccnc1)C(=O)NCC(c1ccco1)N1CCN(c2ccccc2F)CC1 (stereo not given)	none
O=C(CSc1nnc(-c2ccncc2)n1-c1ccccc1)Nc1ccc(Br)cc1	none (no result: HT1080NT lethal, ELG1 repair inh, HT1080 IDH1KD tx, IL1B secr inh)
O=C(Nc1ccc(S(=O)(=O)N2CCOCC2)cc1)C1CC1	none
COc1ccc(/C=N\NC(=O)COc2ccc(C(C)(C)C)cc2)cc1Cn1nc(C)cc1C	HT1080NT lethal inconclusive, HT1080 IDH1KD tx inconclusive, TDP1 cell noCPT 20.6µM, DT40 TDP1 CPT inconclusive
Cc1cc(C)n(-c2nc3ccccc3nc2N2CCN(C(=O)c3ccc(Cl)cc3)CC2)n1	HT1080 IDH1KD tx inconclusive, TDP1 cell noCPT inconclusive, DT40 TDP1 CPT inconclusive, IL1B secr inh -58.7
Cc1cc(C)cc(NC(=O)CSc2oc(-c3cccs3)nc2S(=O)(=O)c2ccccc2)c1	TDP1 cell noCPT 5.8µM, DT40 TDP1 CPT 20.6µM (no result: HT1080NT lethal, ELG1 repair inh, HT1080 IDH1KD tx, IL1B secr inh)
COc1ccc(-n2c(=S)[nH]c3cc(C(=O)NCCCN4CCOCC4)ccc3c2=O)cc1OC	none
O=C(Cc1ccccc1)N1CCCC(c2nc(-c3cccs3)no2)C1 (stereo not given)	none
Cc1cc(C)cc(CN2CCOc3ccc(CN4CCC(O)(c5cccnc5)CC4)cc3C2)c1	TDP1 cell noCPT inconclusive (no result: HT1080NT lethal, ELG1 repair inh, HT1080 IDH1KD tx, IL1B secr inh)
CCS(=O)(=O)N1Cc2ccccc2CC1C(=O)Nc1nc2ccccc2s1 (stereo not given)	ELG1 repair inh inconclusive, TDP1 cell noCPT 16µM, DT40 TDP1 CPT inconclusive
NS(=O)(=O)c1ccc(CCNc2nc3c(-c4cccc(F)c4)nnn3c3ccccc23)cc1	ELG1 repair inh 2.6µM, TDP1 cell noCPT 12µM, DT40 TDP1 CPT inconclusive
O=C(NCc1ccccc1)C(c1ccco1)N1CCN(c2ccccc2F)CC1 (stereo not given)	TDP1 cell noCPT inconclusive, DT40 TDP1 CPT inconclusive, IL1B secr inh -58.6 (no result: ELG1 repair inh)
COc1ccc(-c2noc(CCC(=O)N3CCC(C)CC3)n2)cc1	none
CCOc1ccc(C(=O)/C=C/Nc2ccc(S(=O)(=O)N=C(N)N)cc2)cc1	HT1080NT lethal inconclusive, HT1080 IDH1KD tx 18µM, DT40 TDP1 CPT inconclusive
O=C1c2ccccc2C(Nc2ccccc2F)N1c1cccnc1 (stereo not given)	none
Cc1sc2nc(CSc3ccc([N+](=O)[O-])c(C(F)(F)F)c3)[nH]c(=O)c2c1C	HT1080 IDH1KD tx inconclusive, TDP1 cell noCPT inconclusive, DT40 TDP1 CPT inconclusive
CCOc1ccccc1N(C)C(=O)Cn1ncc2c([nH]c3ccc(C)cc32)c1=O	HT1080NT lethal inconclusive, ELG1 repair inh inconclusive, HT1080 IDH1KD tx inconclusive, TDP1 cell noCPT inconclusive, DT40 TDP1 CPT inconclusive
CCN=C(NS(=O)(=O)c1ccc(Br)cc1)c1ccc(Cl)cc1	none
NC[C@H]1O[C@H](O[C@H]2[C@H](O)[C@@H](O[C@H]3O[C@H](CO)[C@@H](O)[C@H](N)[C@H]3O)[C@H](N)C[C@@H]2N)[C@H](O)[C@@H](O)[C@@H]1O	TDP1 cell noCPT inconclusive (no result: HT1080NT lethal, ELG1 repair inh, HT1080 IDH1KD tx, IL1B secr inh)
CCOC(=O)c1c(NC(=O)C(C)Sc2cccc[n+]2[O-])sc2c1CCN(Cc1ccccc1)C2 (stereo not given)	ELG1 repair inh inconclusive, TDP1 cell noCPT 16µM, DT40 TDP1 CPT inconclusive
CCOc1ccc(-c2csc(Cn3c(CN4CCN(C)CC4)nc4ccccc4c3=O)n2)cc1	ELG1 repair inh 21µM, TDP1 cell noCPT 8.2µM, DT40 TDP1 CPT 7.3µM, IL1B secr inh -75
COc1ccc(-c2nc(Cn3c(SCc4ccc(F)cc4)nc4cccnc43)c(C)o2)cc1	TDP1 cell noCPT 2.59µM, DT40 TDP1 CPT 2.91µM (no result: HT1080NT lethal, ELG1 repair inh, HT1080 IDH1KD tx, IL1B secr inh)
O=C(CSc1nc2ccccc2c(=O)n1-c1cccc(C(F)(F)F)c1)NC1CC1	TDP1 cell noCPT inconclusive, DT40 TDP1 CPT 18.4µM, IL1B secr inh inconclusive
O=C1C2C(C(=O)N1/N=C/c1cc(Br)cc([N+](=O)[O-])c1O)C1C=CC2C12CC2 (stereo not given)	TDP1 cell noCPT 16.4µM, DT40 TDP1 CPT inconclusive, IL1B secr inh inconclusive
C(=Nc1cccnc1)c1ccnc2ccccc12	TDP1 cell noCPT 1.78µM, DT40 TDP1 CPT 2µM (no result: HT1080NT lethal, ELG1 repair inh, HT1080 IDH1KD tx, IL1B secr inh)
Cc1nn(Cc2ccc(F)cc2)c(C)c1NC(=O)c1cnn2c1NC(c1cccs1)CC2C(F)(F)F (stereo not given)	ELG1 repair inh inconclusive, HT1080 IDH1KD tx inconclusive, DT40 TDP1 CPT inconclusive
O=C(/C=C/c1cccnc1)/C=C/c1cccnc1	HT1080NT lethal 4.11µM, ELG1 repair inh inconclusive, HT1080 IDH1KD tx 3.26µM, TDP1 cell noCPT 0.581µM, DT40 TDP1 CPT 1.03µM, IL1B secr inh -92.9
CCc1cnc(Nc2nc(C(N)Cc3ccc(Cl)cc3)cs2)nc1 (stereo not given)	HT1080NT lethal 21µM, HT1080 IDH1KD tx inconclusive, TDP1 cell noCPT inconclusive, DT40 TDP1 CPT inconclusive, IL1B secr inh inconclusive (no result: ELG1 repair inh)
Cc1ccc(Cl)cc1NC(=O)Cn1c(=O)n(CCC(=O)NCc2ccc3c(c2)OCO3)c(=O)c2sccc21	none (no result: HT1080NT lethal, ELG1 repair inh, HT1080 IDH1KD tx, IL1B secr inh)
O=C1Nc2ccccc2-n2nnnc2C1N1CCN(c2ccc(C(F)(F)F)cc2[N+](=O)[O-])CC1 (stereo not given)	HT1080NT lethal inconclusive, HT1080 IDH1KD tx inconclusive, TDP1 cell noCPT 16.4µM, DT40 TDP1 CPT 23.1µM (no result: ELG1 repair inh)
COc1ccccc1CN1CC(C(=O)N(C)CCc2nc3ccc(F)cc3[nH]2)CCC1=O (stereo not given)	none
CC1CCCN(C(=O)CSc2nnc(-c3ccncc3)n2C)C1 (stereo not given)	none
O=C(C[n+]1ccc(-c2ccccc2)cc1)Nc1ccc([N+](=O)[O-])cc1	TDP1 cell noCPT 15µM, DT40 TDP1 CPT 10µM
Fc1ccc(C(CCCn2nnc(-c3cccnc3)n2)c2ccc(F)cc2)cc1	HT1080 IDH1KD tx inconclusive, TDP1 cell noCPT 20.6µM, DT40 TDP1 CPT 16.4µM, IL1B secr inh inconclusive
Cc1cc(C(=O)CSc2nncs2)c(C)n1Cc1ccco1	ELG1 repair inh inconclusive, TDP1 cell noCPT 12µM
CC1(C)Oc2ccc3ccc(=O)oc3c2/C(=C/Nc2cccc(O)c2)C1=O	HT1080NT lethal inconclusive, ELG1 repair inh inconclusive, HT1080 IDH1KD tx inconclusive, TDP1 cell noCPT 21µM, DT40 TDP1 CPT inconclusive, IL1B secr inh -84
